Screening results from PubChem BioAssay.
S2 tox: viability counter-screen for ATXN expression inhibitors. S2 cells (HEK-293 line with an ATXN2-luciferase reporter) viability, CellTiter-Fluor protease fluorescence, 24 h. Potency, µM (titrated, usually from 56.7 µM), most hits filed as cytotoxic. 0.49% of 400,000 active; note: potency is the fitted concentration of half-maximal effect; nearly all actives have a fitted effect of over 40% in size
USP1-UAF1 inh: blocks the human USP1/UAF1 deubiquitinase complex; O94782; Potency, µM (highest dose often 57.1 µM), without a hit: at the highest dose activity change, negative = inhibition, hits mostly inhibitors; 0.23% of 390,000 active; recombinant USP1/UAF1, Ub-Rhodamine cleavage fluorescence; note: potency is the fitted concentration of half-maximal effect; % is set by controls: 0 for no effect and ±100 for the full control effect; nearly all actives have a fitted effect of over 60% in size
Target sequence (O94782 whole entry, looked up): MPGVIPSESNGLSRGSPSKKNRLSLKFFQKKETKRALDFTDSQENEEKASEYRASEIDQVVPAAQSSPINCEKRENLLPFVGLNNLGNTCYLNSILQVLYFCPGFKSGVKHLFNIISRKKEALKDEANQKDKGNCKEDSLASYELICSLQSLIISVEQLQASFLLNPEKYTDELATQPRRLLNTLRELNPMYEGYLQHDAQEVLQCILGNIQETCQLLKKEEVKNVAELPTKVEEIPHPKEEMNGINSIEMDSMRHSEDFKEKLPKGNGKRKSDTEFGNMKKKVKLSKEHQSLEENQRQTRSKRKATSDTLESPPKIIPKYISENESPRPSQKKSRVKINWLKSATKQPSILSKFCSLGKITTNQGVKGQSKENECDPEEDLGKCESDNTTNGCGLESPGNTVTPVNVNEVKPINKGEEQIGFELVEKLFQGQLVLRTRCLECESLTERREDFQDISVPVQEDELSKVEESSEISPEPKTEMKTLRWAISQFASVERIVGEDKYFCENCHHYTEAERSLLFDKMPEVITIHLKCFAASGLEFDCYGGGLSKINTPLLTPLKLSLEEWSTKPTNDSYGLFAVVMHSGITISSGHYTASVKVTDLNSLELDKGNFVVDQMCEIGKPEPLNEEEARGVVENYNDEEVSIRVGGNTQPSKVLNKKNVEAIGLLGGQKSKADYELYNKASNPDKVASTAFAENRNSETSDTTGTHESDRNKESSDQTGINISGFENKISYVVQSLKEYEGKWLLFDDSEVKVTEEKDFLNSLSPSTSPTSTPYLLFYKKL
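USP1/UAF1 complex at 1 nM was preincubated with compound for 15 min at room temperature, then Ub-Rho substrate (150nM final) was added. Fluorescence (480/540 nm) was read kinetically, 6 reads every 60 seconds.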
USP2a block: blocks human ubiquitin-specific protease USP2a. O75604. USP2 core, Ub-CHOP2 coupled fluorogenic reporter, 485/531. 0.01% of 330,000 active. Potency, µM (series often up to 38.3 µM), for inactives: top-dose activity change, negative = inhibition, hits mostly inhibitors;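 note: potency is the fitted concentration of half-maximal effect; plate controls were DMSO wells for no effect and full inhibition by NEM control for full effect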
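USP2 core (10nM final) preincubated 30min RT with compound in 20mM Tris-HCl pH 8.0, 2mM CaCl2, 2mM beta-mercaptoethanol, 0.05% CHAPS; 25nM Ub-CHOP2 plus 25nM reporter substrate added, fluorescence (Ex485/Em531) read after 60min.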
ATXN2 expr inh: ATXN2 expression inhibition; AID 1745845; HEK-293 ATXN2-luciferase reporter, luminescence, 24 h; 0.72% of 360,000 active; Potency, µM (titrated, usually from 57 µM), for the others: at the highest dose activity change, negative = inhibition, most hits filed as inhibitors; note: potency is the fitted concentration of half-maximal effect; % is set by controls: 0 for no effect and ±100 for the full control effect; nearly all actives have a fitted effect of over 55% in size
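ATXN2-luciferase reporter cells (luciferase flanked by upstream and downstream ATXN2 gene portions) were treated 24 h at 37 °C with compounds at up to 57 uM. SteadyGlo luminescence gave expression; GF-AFC fluorescence gave viability.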
IL-1B inflam inh: inhibitors of inflammasome signaling (IL-1 beta secretion). THP-1 LPS/ATP IL-1B secretion, AlphaLISA, 16 h; hits give low values. activity change, % at 57.5 µM. 4.7% of 360,000 active. AID 743279; in the data active = activity change below about -50%; inconclusive = mostly about -30% to -49%; note: % is set by controls: 0 for no effect and ±100 for the full control effect
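THP-1 cells pretreated 1 hr with compounds (up to 57.5 uM final), then stimulated with LPS (250 ng/mL final) plus ATP (1.25 mM final); secreted IL-1B measured by AlphaLISA after 16 hr, decreased signal indicating inhibition.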
The depositor's hits bear a star; [ ] = another dose, or the depositor's remark. Shown are actives, neighbours in structure and some others; about 4.8% of the full set was active somewhere. Unless noted, calls come from the whole dose curve; as a rule, active = well fitted curve in the direction sought with a large enough effect; inconclusive = small, poorly fitted or top-dose-only effect, or another doubt; inactive = no such curve, though single readings can be large; an effect the other way counts as inactive or inconclusive.

Screening CCC(C=C[C@@H]1OC(=O)C=C[C@H]1C)=C[C@H](C)CC=CC(C)=C[C@@H](C)C(=O)[C@@H](C)[C@H](O)[C@@H](C)CC(C)=CC(=O)O returned ATXN2 expr inh 0.128µM*.
For C=CCn1c(=O)/c(=C/c2ccc(Cl)cc2)s/c1=C(\C#N)c1nnc2n1CCCCC2 the results were S2 tox inconclusive, USP1-UAF1 inh -21.2%, ATXN2 expr inh inconclusive and IL-1B inflam inh -79.5*.
`CC(C)c1ccc(C(O)P(=O)(OC2CCCCC2)OC2CCCCC2)cc1` (centres undefined) gave S2 tox 31.6µM*, USP1-UAF1 inh -16.6%, USP2a block 1.7% and IL-1B inflam inh -91.9*.
`Cc1ccc(NC(=O)CCCSc2ccccc2)cc1S(=O)(=O)N1CCOCC1` gave S2 tox inactive, USP1-UAF1 inh -18.2%, USP2a block -1.9%, ATXN2 expr inh -7.3% and IL-1B inflam inh -51.6*.
Cc1nc(N2CCCCC2)sc1C(=O)c1ccc(SCCO)c([N+](=O)[O-])c1 was read as S2 tox inactive, USP1-UAF1 inh -9.1%, USP2a block -7.7%, ATXN2 expr inh -8.6% and IL-1B inflam inh -54.4*.
Cc1ccc(-c2nc3c(C)cc(Br)cn3c2Cc2ccsc2)cc1 was read as S2 tox inconclusive, ATXN2 expr inh -0.4% and IL-1B inflam inh 45.9.
`O=C(CSc1cn(CCNC(=O)c2cccc(C(F)(F)F)c2)c2ccccc12)Nc1ccc2c(c1)OCCO2` gave USP1-UAF1 inh -34.2% and ATXN2 expr inh 0.0%.
For COc1ccccc1NCC(=O)N/N=C/c1cccnc1 the results were S2 tox inactive, USP1-UAF1 inh -11.1%, USP2a block 1.1%, ATXN2 expr inh 4.8% and IL-1B inflam inh 0.0.
COc1ccc(OCC(=O)NCC(c2ccc(OC)cc2)N2CCOCC2)cc1 (centres undefined) was read as USP1-UAF1 inh -21.5%.
CCCCNc1c(-c2ccc(SC(C)CC)cc2)nc2ccccn12 (centres undefined) was read as S2 tox inconclusive, USP1-UAF1 inh -8.0%, USP2a block -2.1%, ATXN2 expr inh inconclusive and IL-1B inflam inh 0.0.
N=c1c2c(-c3ccccc3)c(-c3ccccc3)n(Cc3ccco3)c2ncn1CCCO was read as S2 tox inactive, USP1-UAF1 inh -1.1%, USP2a block 2.2% and ATXN2 expr inh -36.7%.
For O=C(NCCOc1nc(N2CCCCC2)nc(N2CCCCC2)n1)Nc1ccccc1 the results were S2 tox inconclusive, USP1-UAF1 inh -11.2%, USP2a block 5.3%, ATXN2 expr inh -31.8% and IL-1B inflam inh -63.3*.
For CCCN(CCC)CC(O)Cn1cc(/C=C/C(=O)c2ccccc2)c2ccccc21 (centres undefined) the results were S2 tox inconclusive, USP1-UAF1 inh -25.3%, USP2a block -0.9%, ATXN2 expr inh -8.0% and IL-1B inflam inh -86.4*.
For COc1ccccc1-c1ccnc(-n2ncc(C(=O)N(C)C(C)c3ccon3)c2C2CC2)n1 (centres undefined) the results were S2 tox inactive.
For CCC1CN(CC(=O)NCc2n[nH]c3c2CCCCC3)Cc2cc(OC)ccc2O1 (centres undefined) the results were S2 tox inactive.
For Cc1ccc(C)c(NC(=S)NNc2ccc(F)cc2F)c1 the results were S2 tox inactive, USP1-UAF1 inh -12.6%, USP2a block -1.0%, ATXN2 expr inh -3.4% and IL-1B inflam inh -100.3*.
For COc1ccccc1N(CC(O)CN(c1ccccc1)S(C)(=O)=O)S(=O)(=O)c1ccccc1 (centres undefined) the results were S2 tox inactive, USP1-UAF1 inh -4.2%, USP2a block 2.5%, ATXN2 expr inh 14.5% and IL-1B inflam inh -12.6.
Screening COc1cc(O)c2c(c1)C1OC1C[C@H](O)[C@H](O)C(=O)C=CC[C@H](C)OC2=O (some centres undefined) returned ATXN2 expr inh 6.85µM*.
`C#CCN(C)Cc1ccccc1` gave S2 tox inactive, USP1-UAF1 inh -7.3%, USP2a block -2.5%, ATXN2 expr inh -0.4% and IL-1B inflam inh -18.0.
`O=C(O)CCCC[C@@H]1SC[C@@H]2NC(=O)N[C@@H]21` gave S2 tox inactive, USP1-UAF1 inh -20.4%, ATXN2 expr inh 4.5% and IL-1B inflam inh -106.1*.
For C[C@@H](CN1C2=NC[C@H](Cc3ccc(O)cc3)N2C[C@H]1Cc1ccc(O)cc1)NC(=O)CCC1CCCCC1 the results were S2 tox inactive, USP1-UAF1 inh -16.5%, USP2a block 0.3%, ATXN2 expr inh 12.6% and IL-1B inflam inh -23.2.
For COc1cccc(/C=N/NC(=O)CN(C)S(=O)(=O)c2ccccc2)c1OC the results were S2 tox inactive, USP1-UAF1 inh -11.0%, USP2a block -1.0%, ATXN2 expr inh 11.2% and IL-1B inflam inh 0.0.
`CCCCn1c(N)c(N(CC(C)C)C(=O)CN2C(=O)NC3(CCC(C(C)(C)CC)CC3)C2=O)c(=O)[nH]c1=O` (centres undefined) gave S2 tox inconclusive, USP1-UAF1 inh -22.1%, ATXN2 expr inh 1.2% and IL-1B inflam inh -6.4.
For Cc1cc(=O)[nH]c(N/N=C/c2c(F)c(F)c(F)c(F)c2F)n1 the results were S2 tox inactive, USP1-UAF1 inh -27.9%, USP2a block 6.0%, ATXN2 expr inh -21.3% and IL-1B inflam inh -92.0*.
`O=C1C(Cl)=C(Nc2ccc(F)cc2)C(=O)N1CCc1ccccc1` gave S2 tox inactive, USP1-UAF1 inh 18.9%, USP2a block -3.6%, ATXN2 expr inh 27.9% and IL-1B inflam inh -147.6*.
For CSc1cccc(Nc2cc(C(=O)NCCCN(Cc3ccccc3)C(C)C)c3ccccc3n2)c1 the results were S2 tox inconclusive, USP1-UAF1 inh -12.0% and ATXN2 expr inh 25.1µM*.
Screening O=C(NCCc1ccccc1)c1coc(=O)c(Br)c1 returned S2 tox inconclusive, USP1-UAF1 inh -23.3%, USP2a block 0.9%, ATXN2 expr inh 8.6% and IL-1B inflam inh -98.8*.
Screening CC(O)C(NS(=O)(=O)c1ccc(Cl)cc1)C(=O)OCC(=O)c1ccc2c(c1)NC(=O)CO2 (centres undefined) returned S2 tox inconclusive, USP1-UAF1 inh -11.2%, ATXN2 expr inh -14.0% and IL-1B inflam inh 12.7.
Screening CCOC(=O)/C=C/C(=O)Nc1ccc(S(=O)(=O)N2CCCCCC2)cc1 returned S2 tox inactive, USP1-UAF1 inh -6.4%, USP2a block 1.9%, ATXN2 expr inh -33.5% and IL-1B inflam inh -88.4*.
For COc1ccc(CNC(=O)c2cc(-c3cccs3)nc3ccccc23)c(OC)c1 the results were S2 tox inactive, USP1-UAF1 inh -11.8% and ATXN2 expr inh -9.1%.
